High-throughput results: PubChem, National Center for Advancing Translational Sciences (NCATS)
CHX counter: affects cycloheximide protein synthesis inhibition readout, counter-screen | cell reporter, cycloheximide protein synthesis inhibition counterscreen | max response, % | 12% of 300,000 active; in the data active = max response mostly above about 13%, no sharp cut-off; inactive = mostly below about 14%; also: read at 38.3 µM for the half of the compounds with a filed dose; 0% is about no effect
Pf growth 96h: P. falciparum growth inhibition at 96 hours; P. falciparum luciferase reporter growth, 96 h; Potency, µM (series often up to 28.7 µM), inactives show top-dose activity change, negative = inhibition, actives largely listed as inhibitors; 6.9% of 320,000 active; active = well fitted inhibition curve with a large enough effect; inconclusive = small, poorly fitted or top-dose-only effect, or another doubt; inactive = no such curve, though single readings can be large or run the other way; also: potency is read from the fitted curve at half-maximal effect; % is scaled to controls: 0 for no effect and ±100 for the full control effect
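P. falciparum expressing integrated firefly luciferase grown in erythrocytes (2% hematocrit, 0.05% parasitemia final) with compounds for 96 hours at 37 C, 5% CO2. Growth inhibition read as loss of luminescence after adding luciferase detection reagent.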
Pf growth 48h: P. falciparum growth inhibition at 48 hours (one generation). P. falciparum luciferase growth in erythrocytes, 48 h. Potency, µM (doses to about 28.7 µM), for inactives: at the highest dose activity change, negative = inhibition, actives largely listed as inhibitors. 5.9% of 310,000 active; active = well fitted inhibition curve with a large enough effect; inconclusive = small, poorly fitted or top-dose-only effect, or another doubt; inactive = no such curve, though single readings can be large or run the other way; also: potency is read from the fitted curve at half-maximal effect; % is scaled to controls: 0 for no effect and ±100 for the full control effect
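Cell-based growth assay: transgenic P. falciparum expressing firefly luciferase, cultured in red cells within RPMI 1640 containing 0.5% w/v Albumax, 24 mM bicarbonate and gentamycin. A drop in luciferase activity indicates inhibition.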
NS1 inh: blocks influenza NS1 protein function; Potency, µM (titrated, usually from 46.1 µM), for the others: top-dose activity, positive = more growth; 0.4% of 270,000 active; AID 2326; also: potency is read from the fitted curve at half-maximal effect; actives are rising curves; nearly all actives have a fitted effect of over 50% in size
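Growth recovery, yeast-based: influenza A NS1 expressed in S. cerevisiae causes slow growth, and suppressors are detected by OD600. The parent strain without NS1 is used as positive control.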
Shiga inhibitor: inhibitors of Shiga toxin in Vero cells | AID 2315 | inhibition, % at 38.7 µM | Vero cells, Shiga toxin protein synthesis inhibition reporter | 9.2% of 290,000 active; in the data active = inhibition mostly above about 28%, no sharp cut-off; inactive = mostly below about 43%; also: 0% is about no effect
SARS PLpro yeast: blocks SARS-CoV papain-like protease in a yeast assay; S. cerevisiae expressing SARS-CoV PLpro, growth rescue; 0.19% of 330,000 active; AID 485353; Potency, µM (titrated, usually from 32.9 µM), inactives show top-dose activity, positive = growth rescue, usual class: activators; also: potency is read from the fitted curve at half-maximal effect; 0% is about no effect; nearly all actives have a fitted effect of over 55% in size
Active calls of the source: *; i = inactive; ? = inconclusive; . = not tested or not shown; [ ] = dose if it differs, or a comment. Sampled rows, rich in hits. Any-hit rate of the full collection: about 21%. Unless noted, calls follow the shape of the full dose curve.

SMILES | CHX counter | Pf growth 96h | Pf growth 48h | NS1 inh | Shiga inhibitor | SARS PLpro yeast
O=C(O)c1ccc(Cl)c(S(=O)(=O)NC(Cc2ccccc2)C(=O)O)c1 (stereo not given) | -2 | 10% | -7% | . | -4 | 1%
Cc1sc2ncnc(NC3CCN(Cc4ccccc4)CC3)c2c1C | -2 | -8% | -14% | 1% | -14 | -1%
COCCCNC(=S)N1CCC(C(=O)c2ccc(Cl)cc2)CC1 | -3 | ? | -2% | 6% | -12 | -1%
CN(CC(=O)N1CCCc2c1c(=O)oc1ccc(O)cc21)Cc1ccccc1 | 2 | ? | 9.3µM* | 4% | -10 | 0%
Cc1ccc(S(=O)(=O)CCC(=O)OC(C)C(=O)c2c(C)[nH]c3ccccc23)cc1 (stereo not given) | -1 | 12% | 5% | -20% | -6 | 6%
Cc1nn(CCOc2cccc(Br)c2)c(C)c1[N+](=O)[O-] | 2 | 62%[5.75 µM] | ? | . | 27 | -2%
Cc1ccc(NC(=O)/C=C/C(=O)O)c([N+](=O)[O-])c1 | -2 | ? | 13% | -2% | 12 | -12%
O=C1CC(=O)N(c2ccccc2)N1c1ccccc1 | -3 | 46% | 4% | 29% | 1 | ?
COc1cccc(C(=O)C[n+]2cccc3cc(OC)ccc32)c1 | . | ? | 10µM* | . | . | -1%
Cn1c(=O)c2c(c3ccccc31)OC(C)(C)CC2 | 1 | 5% | -3% | 4% | -12 | 16%
CCCOC(=O)Nc1ccc(N2CCCCC2)cc1 | 34* | 41% | 132% | -17% | 56* | .
Cc1ccc2oc(-c3cccc(NC(=S)NC(=O)/C=C/c4ccco4)c3)nc2c1 | 52* | 86% | 60% | ? | 69* | 0%
COc1ccc(S(=O)(=O)N2CCOCC2)cc1NC(=O)/C=C/c1ccc(F)cc1 | . | ? | ? | . | . | -5%
COc1cc(C(=O)OCC(=O)Nc2cccc(S(=O)(=O)N3CCCC3)c2)ccc1OCC(C)C | . | ? | ? | . | . | -14%
CCC/C(C)=N/NC(=O)c1ccccc1O | 27* | ? | -11% | 2% | 105* | 0%
COc1cc(/C=C/C(=O)Nc2ccc3nc4n(c(=O)c3c2)CCCC4)cc(OC)c1OC | -4 | -18% | ? | . | -13 | -3%
NC(=O)c1ccc(NC(=O)CN2CCN(c3ccc(Cl)cc3)CC2)cc1 | -5 | 12µM* | 7% | . | -18 | 0%
CCC(C)[C@@H](NC(=O)OC(C)(C)C)c1nnc(S(=O)(=O)Cc2cccc(C)c2)o1 (stereo not given in full) | 31* | -9% | -1% | -66% | 77* | -13%
Cc1cc(OCC(O)CN2C(C)CCCC2C)ccc1C(C)C (stereo not given) | -5 | ? | 9.3µM* | 7% | 8 | -2%
CCOP(=O)(c1ccccc1)c1nc(-c2ccccc2Cl)oc1N1CCCCC1 (stereo not given) | 3 | ? | 6.6µM* | -6% | 10 | -33%
O=C(C[C@H]1C/C=C\CC[C@H](Cc2ccc(F)cc2)C(=O)OC[C@@H](Cc2c[nH]c3ccccc23)NC1=O)NCCO | . | . | . | . | . | 2%
COc1ccc(CN(C)C(=O)c2cc(S(=O)(=O)N3CCOCC3)ccc2N2CCCC2)cc1 | . | ? | 9.3µM* | . | . | .
Cc1c(C(=O)NC2=NCCS2)oc2ccccc12 | 33* | 16% | 164% | -97% | 56* | -18%
CCC(=O)Oc1ccc(C(=O)Nc2ccc3c(c2)OCO3)cc1 | 46* | 1% | 118% | 1% | 108* | -3%
Cc1noc2ncnc(Sc3ccc(Cl)cc3)c12 | 11 | -16% | -7% | -49% | -14 | .
SMILES | CHX counter | Pf growth 96h | Pf growth 48h | NS1 inh | Shiga inhibitor | SARS PLpro yeast
CCCCn1c(CN(C)Cc2ccccc2)nc2c1c(=O)n(C)c(=O)n2C | -4 | -2% | 13µM* | -18% | 13 | -1%
O=C(CN1CCN(Cc2ccc(F)cc2Cl)C1=O)NCCc1ccccc1 | 14* | ? | . | -1% | 16 | 0%
O=[N+]([O-])c1ccc(N2CCN(S(=O)(=O)c3ccc(Cl)cc3)CC2)cc1NCc1cccnc1 | 1 | ? | 7.4µM* | 1% | -14 | 1%
CCOC(=O)Cn1c(=O)c2c(nc3n2CC(C)CN3Cc2ccccc2)n(C)c1=O (stereo not given) | -4 | ? | -20% | -6% | -6 | 6%
CCOc1cc(N2CCOCC2)c(OCC)cc1NC(=O)c1c(C)noc1C | . | 1% | 13% | . | . | -5%
CN(C)S(=O)(=O)c1ccc(C(=O)Nc2cc3c(cc2C(=O)O)OCCCO3)cc1 | -2 | 47% | 50% | 19% | -2 | -16%
CCC(=O)N1c2ccc(S(=O)(=O)NC3CCCCC3)cc2CC1C (stereo not given) | 31* | 10µM* | 0% | 9% | 13 | 4%
COc1ccc(NC(=O)NCCN2CCCCC2)cc1 | -1 | 5% | 143% | -8% | 18 | 0%
C[C@H](Br)C(=O)Nc1ccc(C(=O)O)c(O)c1 | . | . | . | -7% | . | .
CN(C(=O)CSc1nnc(CN2CCCC2)n1Cc1ccccc1)c1ccccc1 | . | ? | 12µM* | . | . | -3%
CCc1ccc(NC(=O)N2CCCCCC2)cc1 | 49* | 51% | 106% | 0% | 87* | -6%
O=C(NC1CC1)C1C2C3C4CC5C3C5C4C12 (stereo not given) | 7 | 7% | 5.9µM* | -14% | -6 | -7%
CCOC(=O)Cn1c(=NC(=O)C2COc3ccccc3O2)sc2cc(S(N)(=O)=O)ccc21 (stereo not given) | 8 | ? | 4% | 12% | -10 | 6%
COc1ccccc1NC(=O)/C=C/c1ccc(OC)c(S(=O)(=O)N2CCOCC2)c1 | 7 | -5%[5.75 µM] | 13µM* | . | 11 | -1%
CC(C)C(=O)Nc1ccc2nn(-c3ccc(F)cc3)nc2c1 | 28* | 51% | 288% | -12% | 46* | -1%
NC(=O)O | -6 | . | . | . | 2 | .
CC(C)CC(NC(=O)c1ccccc1)C(=O)OCC(=O)Nc1ccc(S(N)(=O)=O)cc1 (stereo not given) | -2 | 21% | 35% | -3% | 8 | -1%
S=C(Nc1ccccc1Cl)N(CCN1CCCCC1)Cc1ccco1 | -3 | 0% | -3% | 7% | -10 | 4%
CC(=O)Nc1cccc(NC(=O)c2oc3ccccc3c2C)c1 | 48* | . | 218% | -22% | 100* | -13%
CN/C=C1\C(=O)C(C)(C)Oc2ccc3ccc(=O)oc3c21 | -3 | . | -9% | -7% | -2 | 4%
COc1ccc(OC)c(CN2CCN(C(=O)CCC(=O)c3cccs3)CC2)c1 | . | -19% | ? | . | . | 2%
Cc1cc(C)nc(N/N=C/c2ccccc2OCc2cccc(Br)c2)n1 | 14* | ? | 1% | -33% | 17 | -9%
CCc1ccc(C2C(C(C)=O)=C(C(=O)OC)Nc3nnnn32)cc1 (stereo not given) | 1 | 5.2µM* | -17% | 6% | -3 | 17%
